Compounds with a hit are over-represented: about 2% of the library has one in this group of screens.
PrPC surface inh: inhibitors of human cell surface prion protein PrPC | TR-FRET read-out | inhibition, % at 13.8 µM | 0.43% of 370,000 active | AID 720596; in the data active = inhibition above about 24%; also: 0% = median of the test wells and 100% = reference compound wells
PrP 5UTR inh: inhibition of PrP 5' UTR reporter expression | 0.35% of 340,000 active | inhibition, % (test concentration not listed) | cell-based PrP 5' UTR mRNA reporter, plate reader; in the data active = inhibition above about 52%; also: 0 = median of the neutral control wells
PfHsp40 rescue: restores yeast growth despite PfHsp40 toxicity | S. cerevisiae expressing PfHsp40, growth rescue, ATP luminescence | growth rescue, % at 12.5 µM | 0.68% of 340,000 active; in the data active = growth rescue above about 28%, passing the limit was not always enough;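 also: yeast W303a lacking pdr1 and pdr3 grown in galactose medium; growth measured after three days at 30 °C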
Yp Topo-I inh: Y. pestis Topo-I inhibition via cleavage products; activity, % at 10 µM; Y. pestis Topo-I cleavage product accumulation, plate reader; 0.064% of 360,000 active; in the data active = activity above about 50%, passing the limit was not always enough
BJeLR lethal: kills HRASV12-expressing BJeLR cells. AID 1554. BJeLR (HRASV12) viability, CellTiter-Glo ATP luminescence, 48 h. inhibition, % (test concentration not listed). 0.17% of 300,000 active; in the data active = inhibition above about 50%
CCHF vOTU inh: blocks the CCHF virus ovarian tumor domain protease. CCHFV vOTU protease, Pep-AMC fluorescence. inhibition, % at 11.5 µM. 0.55% of 370,000 active. AID 651958; in the data active = inhibition above about 30%; also: 0% = vehicle wells with enzyme and 100% = no enzyme wells
The depositor's hits bear a star; · = no result given; ! = not confirmed by another sample.

SMILES | PrPC surface inh | PrP 5UTR inh | PfHsp40 rescue | Yp Topo-I inh | BJeLR lethal | CCHF vOTU inh
Cc1cccc(C2CC(c3ccccc3)Nc3nc(N)nn32)c1 (stereo not drawn) | 4 | -23 | 48* | 11 | -6 | -4
CCC[C@H]1[C@@H](OC(=O)NC(CC)CC)CC[C@@]23CCCN2C(=O)CCC[C@@H]13 | -2 | · | · | · | · | ·
CCN1/C(=C/c2ccc3cc(C)ccc3[n+]2CC)Sc2cc(C)c(C)cc21 | 1 | 6 | 11 | -5 | · | 17
OC(c1ccccc1)(c1ccccc1)C1CCN(CCCNc2cccc(OC(F)(F)F)c2)CC1 | -22 | · | · | · | · | 15
O=C1C(=O)N(CCCN2CCOCC2)C(c2ccc(F)cc2)/C1=C(/O)c1ccccc1 (stereo not drawn) | 2 | -22 | 63* | 0 | 9 | 7
CCN1C(=O)N[C@@H](c2cccc(C(F)(F)F)c2)[C@@H](C(=O)OC)[C@H]1C | 3 | -25 | 9 | 0 | -2 | 0
CCOC(=O)c1c(/N=C/c2c(O)n(-c3ccc(F)cc3)c(=S)[nH]c2=O)sc2c1CCCC2 | 1 | -12 | 41* | 5 | 15 | 5
COc1cccc(CN(C)[C@H]2C[C@H]3c4[nH]c5ccccc5c4CCN3C[C@H]2[C@H](C)O)c1OC | -6 | · | · | · | · | 11
CCOC(=O)C1=C(CC)Nc2ccccc2N=C1NC(=O)c1cc(S(=O)(=O)N(C)C)ccc1Cl | 0 | 6 | 0 | 0 | 5 | -3
Cc1cccc(Nc2nc(N)nc(-c3oc4ccccc4c3C)n2)c1 | -3 | -87 | 3 | 21 | -2 | 8
Fc1ccc(SCCc2ccccn2)cc1 | -6 | -22 | -1 | 50*! | -2 | 8
N/C(=N\OC(=O)c1ccc(Cl)cc1)c1ccn[nH]1 | 5 | -41 | 34* | 12 | 0 | 1
O=[N+]([O-])/C=C/c1c(OCc2ccccc2)ccc2ccccc12 | · | -73 | -1 | 0 | 81* | ·
O=c1cnn([C@@H]2O[C@H](CO)[C@@H](O)[C@H]2O)c(=O)[nH]1 | · | 34 | 61* | -1 | 23 | ·
CC(Sc1cccc2cccc(C(=O)O)c12)C(=O)O (stereo not drawn) | -4 | 0 | 0 | -4 | 3 | 0
COc1ccc(N2CCN(CCNS(=O)(=O)c3c(C(C)C)cc(C(C)C)cc3C(C)C)CC2)cc1 | 9 | · | · | · | · | 19
C=CCN(CC#Cc1ccccn1)Cc1ccc(OC)cc1OC | -6 | · | · | · | · | 3
Clc1ccc(OCc2nn3c(C4CCCCC4)nnc3s2)cc1 | 4 | -9 | -1 | 54* | 0 | 16
COc1cc(C(=O)ON=C2C3CC4CC(C3)CC2C4)cc(OC)c1OC | -3 | -28 | 325* | 24 | 5 | 7
COc1ccc(C(=O)/C(=C/O)N=Nc2ccc(F)cc2)cc1 | 4 | -25 | 0 | -5 | 10 | -1
N=C(N)c1ccc(/C=C/c2ccc(C(=N)N)cc2O)cc1 | -32 | -11 | 137* | -34 | -5 | -12
Cc1ccc(S(=O)(=O)N2[C@@H](c3ccc(C(C)(C)C)cc3)C(C(=O)O)=CC[C@H]2c2ccc(Cl)c(Cl)c2)cc1 | -4 | -25 | 3 | 6 | · | 19
COc1ccc(-c2csc(NC(=O)c3ccccc3Br)c2C(=O)O)cc1 | 11 | -17 | 58* | 1 | 3 | 8
CC(C)c1c(O)ccc2c1CC[C@H]1C(C)(C)CCC[C@]21C | -4 | -13 | 112* | -2 | · | 12
Cc1cccc(C(=O)NC(=S)NNC(=O)Cc2ccccc2)c1 | -5 | -15 | 229* | 1 | 3 | 1
SMILES | PrPC surface inh | PrP 5UTR inh | PfHsp40 rescue | Yp Topo-I inh | BJeLR lethal | CCHF vOTU inh
Cc1[nH][nH]c(=O)c1C(c1ccc(-c2ccc(Cl)c(C(=O)O)c2)o1)c1c(C)[nH][nH]c1=O | -7 | -34 | -2 | -13 | · | 24
COc1ccc(C(C(=O)NC2CCCCC2)N(C(=O)CCl)c2cccc(Cl)c2)cc1 (stereo not drawn) | 2 | 5 | -1 | 9 | 119* | 5
COC(=O)c1c(NC(=O)CSc2nnc(CNc3ccc(Cl)cc3)o2)sc(C)c1C | 2 | -7 | 51* | 1 | -15 | 14
Clc1ccc(CSC(Cn2ccnc2)c2ccc(Cl)cc2Cl)cc1 (stereo not drawn) | 12 | -1 | 147* | 57* | 0 | 1
CCOc1ccc(C2C(C#N)=C(N)SC(N)=C2C#N)cc1OC | · | · | · | · | -2 | ·
N#CC1=C(N)SC(N)=C(C#N)C1CCc1ccccc1 | 11 | -4 | 3 | -7 | -7 | 4
Cc1cccc(CN[C@@H]2CC[C@@]34CCCN3C(=O)CCC[C@H]4C2)c1 | -9 | · | · | · | · | ·
COC(=O)CC#C[C@H](C)[C@@H](NS(C)(=O)=O)C1CCCCC1 | 1 | · | · | · | · | 0
COC(=O)Cc1nnn2c1[C@H](C)[C@H](c1ccccc1Br)OC[C@H](C)C2 | 9 | · | · | · | · | -4
COc1ccc(N(C(=O)CCl)C(C(=O)NC2CCCCC2)c2cccnc2)cc1 (stereo not drawn) | -1 | -11 | 0 | 4 | 81* | 5
CCn1c(=N)n(CC(=O)c2ccc(Br)s2)c2ccccc21 | 0 | · | -1 | -1 | 5 | 8
S=C(NCc1ccccc1)NC1CCCc2ccccc21 (stereo not drawn) | 5 | -25 | 36* | 1 | -7 | 1
O=C(c1ccc2c3n(nc2c1)-c1ccccc1CO3)N1CCCCC1 | -14 | -2 | -2 | 16 | 60* | 5
FC(F)(F)Oc1ccc(NC(=S)Nc2ccc(OC(F)(F)F)cc2)cc1 | 4 | -21 | 145* | -5 | -10 | 3
O=C(NN=Cc1ccco1)c1cccnc1 | 0 | · | · | · | · | 7
O=[N+]([O-])c1ccc(OCCCn2cncn2)cc1 | -6 | 9 | 51* | 1 | -2 | -8
CCCSC(=S)c1c(C)[nH]n(-c2ccccc2)c1=O | 8 | -19 | 305* | 5 | -2 | 18
CCc1c(-c2ccc(Br)cc2)ncn1CCc1ccccc1OC | 6 | · | · | · | · | 1
O=C(/C=C/c1ccccc1Cl)NCCc1ccc(F)cc1 | 1 | -45 | 39* | 3 | 2 | 1
CC[C@@H](C(=O)[C@@H](C)[C@@H](O)[C@H](C)[C@@H]1O[C@@H]([C@@H](CC)C(=O)O)CC[C@@H]1C)[C@H]1O[C@]2(C=C[C@@H](O)[C@]3(CC[C@@](C)([C@H]4CC[C@](O)(CC)[C@H](C)O4)O3)O2)[C@H](C)C[C@@H]1C | 70* | 0 | 220* | 16 | · | 7
CCOC(=O)C1CCN(C(=O)c2cc3c(=O)n4cccc(C)c4nc3s2)CC1 | 0 | -11 | 32* | 19 | 3 | -18
CCOC(=O)CSc1nnc(CNC(=O)c2ccc(OC)cc2)n1Cc1ccccc1 | 5 | -22 | -1 | 5 | · | -4

Bioassay records deposited in PubChem by several laboratories.
